Reference: PubChem BioAssay AID1851 (National Center for Advancing Translational Sciences (NCATS), 2009)
Out of some 16,000 compounds screened, about 5,700 (36%) were called active. Another 24% or so got no clear call; they are omitted. The list shows a part of the results. A number with no mark means an inactive call. Calls come from the whole dose curve; as a rule, active = well fitted curve in the direction sought with a large enough effect; inconclusive = small, poorly fitted or top-dose-only effect, or effect the other way; inactive = no such curve, though single readings can be large or run the other way.

These compounds were tested against Cytochrome P450 1A2 (Homo sapiens) (UniProt P05177) (assay: Cytochrome panel assay with activity outcomes). Conditions: recombinant CYP, pro-luciferin dealkylation, luminescence, p450-cyp1a2; series mostly up to 57.1 µM; activity, negative = inhibition: at the top concentration.
% is set by controls: 0 for no effect and ±100 for the full control effect.

Chain of Cytochrome P450 1A2 (Homo sapiens) (P05177 whole entry, looked up): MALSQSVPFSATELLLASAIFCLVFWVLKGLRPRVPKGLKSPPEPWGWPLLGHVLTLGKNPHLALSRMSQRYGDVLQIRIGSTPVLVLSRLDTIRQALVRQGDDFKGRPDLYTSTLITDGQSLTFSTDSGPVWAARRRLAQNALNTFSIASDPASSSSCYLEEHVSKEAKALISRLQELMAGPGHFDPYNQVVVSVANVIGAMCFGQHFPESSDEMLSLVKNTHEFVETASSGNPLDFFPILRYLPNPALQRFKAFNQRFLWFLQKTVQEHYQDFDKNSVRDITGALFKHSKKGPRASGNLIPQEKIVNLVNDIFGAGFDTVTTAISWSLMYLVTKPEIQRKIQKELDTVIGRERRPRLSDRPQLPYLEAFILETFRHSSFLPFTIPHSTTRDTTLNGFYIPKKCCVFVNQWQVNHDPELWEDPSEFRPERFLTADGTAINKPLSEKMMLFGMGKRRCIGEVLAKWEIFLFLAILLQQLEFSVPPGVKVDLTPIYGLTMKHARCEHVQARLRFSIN

SMILES | AC50 | activity, negative = inhibition
COc1ccc2[nH]c(-c3ccccc3)c(CCNC(C)=O)c2c1 | 1.26 µM (active) | 
Cc1ccc(C(=O)COC(=O)c2ccccc2N2C(=O)C3C4CCC(C4)C3C2=O)cc1C (stereo not given) |  | -26.5%
CCCN(/C=N/c1sc2c(c1C#N)CCCCC2)CCC | 14.1 µM (active) | 
Cn1c(=O)c2[nH]c(/N=N\N3CCN(CCO)CC3)nc2n(C)c1=O |  | -14.7% [at 2.29 µM]
CCCCc1c(O)nc(SCCN(C)C)n(-c2ccccc2)c1=O |  | 7.61%
Cc1nn(C(=O)c2ccco2)c(C)c1Sc1ccc(Br)cc1 | 14.1 µM (active) | 
O=c1c2c(-c3cccs3)csc2[nH]c(=S)n1-c1ccccc1 | 12.6 µM (active) | 
CCOC(=O)N1CCC(NC(=O)CCC(=O)N2CC(C)Oc3ccc(C)cc32)CC1 (stereo not given) |  | -20.3%
S=C1SCN(C2CCCCCCCCCCC2)CN1C1CCCCCCCCCCC1 |  | -14.7% [at 2.29 µM]
COc1ccc(Oc2ncc3ncc(=O)n(C4CC4)c3n2)cc1 | 5.01 µM (active) | 
O=C1CCC[C@@H](C(C(=O)OCc2ccccc2)C(=O)OCc2ccccc2)C1 |  | -9.68% [at 11.4 µM]
CC(C)=CCC/C(C)=C/CO/N=C1/C[C@@H](O)[C@@H](O)[C@@H]2[C@@H]3C(=O)N(C4CCCCC4)C(=O)[C@H]3CC[C@@H]12 |  | -3% [at 11.4 µM]
O=C(O)[C@@H]1[C@H](C(=O)O)[C@H]2C(=O)C=C[C@H]1N2Cc1ccccc1 |  | -3.91% [at 2.29 µM]
COc1ccccc1N1CCN(CCN2C(=O)CC3(CCCC3)CC2=O)CC1 |  | -12.8%
CCOC(=O)C1=C(CSc2nc(-c3ccccc3)ccc2C#N)OC(N)=C(C#N)C1c1ccc(OC)cc1 (stereo not given) | 2 µM (active) | 
CC1(C)CC(NC(=O)c2ccc3c(c2)OCO3)CC(C)(C)N1 |  | -25.9%
Cc1cc(N2CCN(C)CC2)n2nc(-c3ccc(Cl)cc3)nc2n1 |  | -14.3% [at 11.4 µM]
C[C@@H](c1ccccc1)N1C(=O)[C@H]2[C@H]3[C@H](O)[C@H](O)C/C(=N/OCc4ccccc4)[C@@H]3CC[C@@H]2C1=O |  | -7.71% [at 11.4 µM]
N#C/C(=C\Nc1ccccn1)C(=O)c1ccco1 |  | -22.9% [at 11.4 µM]
NCC(=O)Nc1ccccc1 | 2.51 µM (active) | 

SMILES | AC50 | activity, negative = inhibition
CCOC(=O)c1c(C(C)(C)C)oc2ccc(O)cc12 | 0.251 µM (active) | 
CC(c1ccccc1C(O)c1ccccc1)N(C)C (stereo not given) |  | -10.1%
CCCc1nnc(SCC(=O)N2CCCCC2C)n1CC1CCCO1 (stereo not given) |  | 17.6%
Cn1c(=O)n2n(c1=O)[C@H]1[C@H](O)[C@H]3O[C@H]3C(=O)[C@H]1CC2 |  | -12.9% [at 11.4 µM]
O=C1C2Sc3[nH]c(=O)sc3C(c3ccccc3)C2C(=O)N1c1ccc(Cl)cc1 (stereo not given) |  | -26.8%
O=C(O)c1cc(=O)cc(C(=O)O)[nH]1 |  | 2.72%
NC(N)=N[C@H](CCC(=O)O)C(=O)O |  | -0.3%
c1ccc2cc(NCNc3ccc4ccccc4c3)ccc2c1 | 0.631 µM (active) | 
OCCNc1nc(NCCC2=CCCCC2)nc(N2CCOCC2)n1 | 0.708 µM (active) | 
O=C1CC(=Nc2ccccc2)NN1c1ccccc1 | 6.31 µM (active) | 
Br/C(=N\Nc1nn[nH]n1)c1ccncc1 |  | -5.24% [at 11.4 µM]
Clc1ccccc1-c1nc(Nc2ccncc2)c2ccccc2n1 | 0.501 µM (active) | 
CC(C)(C)n1ncc2c(=O)n(CC(=O)NCc3ccccc3Cl)cnc21 |  | -14.5%
COc1ccc(C(=O)Nc2cccc(OC(=O)c3ccc(C)c(C)c3)c2)cc1 | 14.1 µM (active) | 
O=c1c(-c2ccc(F)cc2)nc2cnc(N3CCNCC3)nc2n1-c1ccccc1 | 10 µM (active) | 
CCCCNC(=O)NS(=O)(=O)c1ccc(C)cc1 |  | -9.95% [at 25.6 µM]
CCN(CC)C(=O)c1cc2cc([N+](=O)[O-])ccc2s1 | 2 µM (active) | 
Cn1c2c(c(=O)n(C)c1=O)CN(CCN1CCNCC1)CN2 |  | -2.63%
O=C(O)/C(=C\c1ccc(O)cc1)c1cccc2ccccc12 |  | -10.8% [at 11.4 µM]
CC(=O)CC(=O)Nc1ccc2ccccc2c1 | 2 µM (active) | 

SMILES | AC50 | activity, negative = inhibition
COC(=O)c1cc(OC)c(OC)cc1NC(=S)N1CCCCC1 | 1.58 µM (active) | 
O=C1OCCC=C1[C@@H](O)CCc1ccccc1 |  | -0.0227% [at 11.4 µM]
Cn1nc(-c2ccc(N3CCOCC3)c(NS(=O)(=O)c3ccc(Cl)cc3)c2)c2ccccc2c1=O |  | -9.5%
Fc1ccccc1OCCCCSc1ncccn1 | 14.1 µM (active) | 
Cc1cc(=O)[nH]c(-n2[nH]c(C)cc2=O)n1 |  | -3.59%
Cn1cc(/C=N/n2cnc3scc(-c4ccccc4)c3c2=O)c2ccccc21 | 8.91 µM (active) | 
Cc1ccc(S(=O)(=O)N=Nc2c(O)[nH]c3cc(O)c(C(=O)O)cc23)cc1 |  | -15.8% [at 2.29 µM]
COc1ccc(COC(=O)N/N=C2/C[C@@H](O)[C@@H](O)[C@@H]3[C@@H]4C(=O)N(C(C)(C)C)C(=O)[C@H]4CC[C@H]23)cc1 |  | -10.2% [at 11.4 µM]
FC(F)(F)c1ccccc1-n1ccnc1 | 0.251 µM (active) | 
CCCCC#Cc1ccccc1CC(=O)Nc1ccccc1 | 2.51 µM (active) | 
CCCSc1nc(NCc2ccco2)c2c3c(sc2n1)COC(C)(C)C3 | 0.794 µM (active) | 
CSc1nsc(SC)c1NC(=O)OCC1CCCO1 (stereo not given) | 20 µM (active) | 
CCNc1ncc2nc(-c3ccc(Cl)cc3)c(=O)n(C[C@H]3CCCO3)c2n1 | 0.794 µM (active) | 
O[C@]1(c2ccccc2)c2ccccc2NC2=NCCN21 |  | -14.8% [at 11.4 µM]
COCCNC(=O)c1onc(CSc2cccc(Cl)c2)c1C(=O)O |  | -11.1%
COc1ccc(CCC(C)Nc2cccc(F)c2)cc1 (stereo not given) | 3.55 µM (active) | 
CC1=C(C)/C(=N\OC(=O)/C=C/c2ccccc2)C=CC1=O | 14.1 µM (active) | 
Cc1[nH]c2ccccc2c1-c1cc(-c2cc(-c3c(C)[nH]c4ccccc34)on2)no1 | 0.398 µM (active) | 
COc1ccc2[nH]cc(CCNc3ncncc3-c3cccc(NS(C)(=O)=O)c3)c2c1 | 12.6 µM (active) | 
COc1cccc(-c2nnc3sc(-c4ccc(C)cc4)nn23)c1 | 7.08 µM (active) | 
